# Source: PubChem BioAssay (National Center for Advancing Translational Sciences (NCATS))
# NS1 function inh: qHTS Assay for Inhibitors of Influenza NS1 Protein Function | actives 0.4% (n = 270,000) | Potency, µM (top dose mostly 46.1 µM); calls by dose curve; further: actives are rising curves; nearly all actives have a fitted effect of over 50% in size
#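 A cell-based growth assay was used: compounds that relieve NS1-induced slow growth of budding yeast raise OD600. Assay medium was yeast nitrogen base with ammonium sulphate and -URA supplement, pH 6.0, with 2% galactose.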
# Pf growth 48h: Primary qHTS for delayed death inhibitors of the malarial parasite plastid, 48 hour incubation. P. falciparum luciferase growth in erythrocytes, 48 h. Potency, µM (highest dose often 28.7 µM), actives largely listed as inhibitors. actives 5.9% (n = 310,000)
#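 Compounds are pin-transferred into medium, infected erythrocytes (2% hematocrit, 0.1% parasitemia final) are added, and plates sit one parasite generation at 37 C in 5% CO2. Detection reagent is then added and luminescence measured.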
# HCV inhibitor: qHTS Assay for Inhibitors of Hepatitis C Virus (HCV). Huh7.5.1 HCVcc-Cre infection, luciferase reporter, 44 h. Potency, µM (titrated, usually from 41.8 µM), hits mostly inhibitors. actives 3.4% (n = 340,000)
#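 Cells seeded at 1,000/well and cultured 4 h, then compounds added followed by HCVcc-Cre virus (~0.5 moi). After 44 h further culture, luciferase substrate was added, plates held 15 min at room temperature, and luminescence read for 15 sec.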
# Vaccinia Venus: qHTS for Stage-Specific Inhibitors of Vaccinia Orthopoxvirus: Venus Reporter Primary qHTS; Vaccinia virus Venus reporter expression, fluorescence; Potency, µM (titrated, usually from 36.5 µM), most hits filed as inhibitors; actives 0.46% (n = 330,000); AID 720580, 2013; calls by dose curve; tested in A549 cells; further: nearly all actives have a fitted effect of over 30% in size
# Pf growth 96h: Primary qHTS for delayed death inhibitors of the malarial parasite plastid, 96 hour incubation; P. falciparum luciferase reporter growth, 96 h; Potency, µM (highest dose often 28.7 µM), hits mostly inhibitors; actives 6.9% (n = 320,000)
#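 P. falciparum expressing integrated firefly luciferase grown in erythrocytes (2% hematocrit, 0.05% parasitemia final) with compounds for 96 hours at 37 C, 5% CO2. Growth inhibition read as loss of luminescence after adding luciferase detection reagent.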
# VACV mCherry inh: qHTS for Stage-Specific Inhibitors of Vaccinia Orthopoxvirus: mCherry Reporter Primary qHTS; Vaccinia virus mCherry reporter infection, fluorescence; Potency, µM (highest dose often 36.5 µM), hits mostly inhibitors; actives 0.63% (n = 310,000); AID 720579, 2013; calls by dose curve; tested in A549 cells; further: nearly all actives have a fitted effect of over 35% in size
# A number is an active result; i = inactive; ? = inconclusive; nt = no result shown; [ ] = remark or other dose. Sampled rows, rich in hits. Any-hit rate of the full collection: about 11%. Unless noted, the call rests on the fitted dose curve; in most records, active means well fitted inhibition curve with a large enough effect; inconclusive means small, poorly fitted or top-dose-only effect, or another doubt; inactive means no such curve, though single readings can be large or run the other way.
SMILES,NS1 function inh,Pf growth 48h,HCV inhibitor,Vaccinia Venus,Pf growth 96h,VACV mCherry inh
Cc1[nH]n(-c2ccccc2)c(=O)c1N=Nc1c(O)cc(S(=O)(=O)N(C)C)c2ccccc12,nt,3.3µM,?,?,4.1µM,?
Cc1cc(OCCCCCNCCO)cc(C)c1Cl,i,nt,13µM,nt,13µM,nt
S=C(NCc1ccccc1Cl)NC1CCCC1,i,i,?,i,i,i
CC(=O)c1ccc(NC2=NCCCS2)cc1,i,i,i,i,i,i
COC(=O)C1C(OC)=CC(=O)C2CCCCC21 (configuration not stated),nt,nt,i,i,nt,i
COc1ccc(C(=O)Nc2ccccc2-c2nnn(CC(=O)N3CCOCC3)n2)cc1,i,i,?,nt,i,nt
Oc1ccccc1-c1nc(NCC2CCCO2)c2ccccc2n1 (configuration not stated),i,?,13µM,i,10µM,i
COc1cc(CC(=O)OCC(=O)Nc2sccc2C(N)=O)cc(OC)c1OC,nt,i,10µM,i,i,i
CCOC(=O)Cn1c(=NC(=O)c2cc(-c3cccs3)nc3ccccc23)sc2cc(S(N)(=O)=O)ccc21,i,i,i,i,?,i
O=C(CN1CCN(C(=O)c2ccccc2)CC1)Nc1ccc(Cl)cc1F,i,i,i,i,i,i
COc1ccc(CNC(=O)CCCC(=O)Nc2cccc(Br)c2)cc1,i,i,i,i,i,i
Cc1cnc(C(=O)OCC(=O)N2CCN(C(=O)c3ccco3)CC2)cn1,i,i,i,i,5.22µM,i
Cc1cccc(N2CCN(C(=O)c3cccc(S(=O)(=O)N4CCCCC4)c3)CC2)c1C,nt,nt,?,i,nt,i
COc1ccc(OC)c(CNc2ncc(-c3ccc(F)cc3)n2C)c1,i,?,i,nt,14.7µM,nt
Cn1cc(C(=O)NCc2ccc(F)cc2)c(=O)c2cc(S(=O)(=O)N3CCCCC3)ccc21,i,14.7µM,?,i,i,i
Cc1nc(C)c(C(=O)N(c2ccc(F)cc2)C(C(=O)NCC2CCCO2)c2ccccc2)s1 (configuration not stated),i,i,i,i,i,i
COCCCNC(=O)C[C@H]1C[C@H](C(=O)N2CCOCC2)[C@@]2(CCC3CCCC3)c3[nH]c4ccc(Cl)cc4c3CCN2C1=O,nt,nt,i,?,nt,?
COc1ccc(CNc2ncc(-c3cccc([N+](=O)[O-])c3)n2C)c(OC)c1OC,i,i,i,nt,4.65µM,nt
COc1ccc(-c2c(C)nn3c(C)cc(C)nc23)cc1,i,i,11µM,i,i,i
COc1cc(NC(=O)CSc2ccc(-c3ccccn3)nn2)cc(OC)c1,i,?,?,?,?,11µM
CCOC(=O)C1=C(Nc2ccc(C)cc2)CC(C)(O)C(C(=O)OCC)C1c1ccccc1 (configuration not stated),?,12µM,i,nt,13µM,nt
CC(C(=O)Nc1ccccc1-c1ccccc1)N1CCCCC1 (configuration not stated),i,nt,i,i,?,nt
Cc1cc(=O)oc2cc(NC(=O)c3cc([N+](=O)[O-])ccc3N3CCOCC3)ccc12,i,i,10µM,i,?,i
Cc1cc(C)n2nc(-c3ccsc3-n3c(C)ccc3C)cc2n1,i,13.1µM,?,i,?,i
O=C(C1CC1)N1CCCN(C(=O)C2CC2)CC1,i,i,i,i,i,nt
SMILES,NS1 function inh,Pf growth 48h,HCV inhibitor,Vaccinia Venus,Pf growth 96h,VACV mCherry inh
CC(C)N1CCC(C)(C(=O)Nc2cc(-c3ccccc3)nn2C)C1 (configuration not stated),nt,nt,nt,i,nt,i
C=CCSC1=C(C#N)C(c2ccc(C(C)C)cc2)CC(=O)N1 (configuration not stated),i,nt,i,i,i,i
CCC(=O)c1cn(CC(=O)Nc2ccccc2F)c2ccccc12,i,i,i,i,?,i
CC(C)Oc1ccc(Br)cc1/C=N\NC(N)=S,i,i,?,7.9µM,?,5.6µM
Cc1cccc(C(=O)OCC(=O)N2CCN(C(=O)c3ccco3)CC2)c1O,nt,nt,i,i,nt,i
CC12CC[C@H]3[C@@H](CCC4(O)C[C@H](O)CCC34/C=N/NC(=O)c3ccccc3Cl)C1(O)CCC2C1=CC(=O)OC1 (some centres not stated),i,i,i,nt,i,nt
COc1ccc(CCNC(=O)COC(=O)c2cc(OC)c(OC)cc2OC)cc1,nt,?,i,i,i[5.75 µM],i
